Compound activity: PubChem BioAssay, National Center for Advancing Translational Sciences (NCATS)
GPR32 ag: GPR32 (DRV1) agonism, beta-arrestin recruitment; O75388; CHO-K1 GPR32 beta-arrestin PathHunter luminescence, 90 min; zero percent set by DMSO-only wells; activation, % at 76.9 µM; 48,000 compounds, 2.5% hits; AID 1346428;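 active = activation of at least 60% and not above a set upper limit, about 1 call in 100 departs from these limits; inconclusive = activation of 40% to 60%, or above that upper limit; inactive = activation under 40%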; also: 0% is about no effect
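PathHunter beta-arrestin recruitment in CHO-K1 cells stably expressing ProLink-tagged GPR32. Cells were exposed to compound for 90 min at 37 C, then chemiluminescence was read after 1 h detection at ambient temperature; DMSO served as basal control.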
B2AR arrestin ag: ADRB2 beta-arrestin recruitment; P07550; HTLA Tango cells, beta-arrestin recruitment, luciferase luminescence, 18 h; Potency, µM (doses to about 46.1 µM), hits mostly activators; 44,000 tested, under 10 active; AID 1347077;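 also: potency is read from the fitted curve at half-maximal effect; 0% = DMSO and full agonism = EC100 isoproterenol or metaproterenol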
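Tango cells (recombinant beta2-AR, beta-arrestin, tTA-driven luciferase), 1500/well in DMEM 1% FBS, treated 18 h at 37 °C with compounds up to 46 µM; luciferin mix added, luminescence read after 15 min; %activity curves fitted and curve-classed.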
TSG101-PTAP inh: TSG101-PTAP interaction inhibition, HIV-1 budding. Q99816. Fluorescence polarization, FITC-PTAP peptide/Tsg101, 20 min. Potency, µM (highest dose often 115 µM), usual class: inhibitors. 44,000 tested, under 10 active. AID 1347069; also: potency is read from the fitted curve at half-maximal effect; 0% is about no effect
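Read-out is FITC fluorescence polarization. Compounds were added to Tsg101 binding domain (10 uM final), then FITC-PTAP peptide (50 nM final), 20 min at r.t. Total S+P intensity flags fluorescent compounds.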
GALK inhibitor: inhibitors of human galactokinase (GALK) | P51570 | recombinant GALK, Kinase-Glo ATP luminescence, 1 h | Potency, µM (doses to about 57.5 µM), inactives show at the highest dose activity, negative = inhibition, actives largely listed as inhibitors | 44,000 tested, under 10 active | AID 1347072;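 also: plate controls were full GALK reaction for no effect and reaction lacking GALK for full effect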
Target sequence (P51570 whole entry, looked up): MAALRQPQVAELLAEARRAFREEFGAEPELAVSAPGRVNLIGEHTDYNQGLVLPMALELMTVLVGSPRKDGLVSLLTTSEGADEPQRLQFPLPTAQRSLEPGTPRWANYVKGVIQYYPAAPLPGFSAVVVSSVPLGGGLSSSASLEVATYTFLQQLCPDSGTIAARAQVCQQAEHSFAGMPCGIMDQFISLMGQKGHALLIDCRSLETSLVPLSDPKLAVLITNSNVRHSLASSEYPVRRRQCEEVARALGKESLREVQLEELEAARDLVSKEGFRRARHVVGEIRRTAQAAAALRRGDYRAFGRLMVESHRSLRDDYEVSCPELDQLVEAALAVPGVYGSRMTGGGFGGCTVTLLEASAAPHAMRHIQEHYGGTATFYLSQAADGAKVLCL
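Human GALK (5 nM) was incubated with 35 uM ATP and 100 uM galactose in 20 mM HEPES pH 8.0 with MgCl2, NaCl, DTT and BSA for 1 h at room temperature. Remaining ATP was measured by Kinase-Glo Plus luminescence.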
Starred values were filed as active, the others as inactive; i = inactive; u = inconclusive; x = not tested or not shown. Compounds with a hit are over-represented: about 2.5% of the library has one in this group of screens. Unless noted, calls follow the shape of the dose curve; as a rule, active = well fitted curve in the direction sought with a large enough effect; inconclusive = small, poorly fitted or top-dose-only effect, or another doubt; inactive = no such curve, though single readings can be large; an effect the other way counts as inactive or inconclusive.

SMILES | GPR32 ag | B2AR arrestin ag | TSG101-PTAP inh | GALK inhibitor
NC(=O)CC[C@@H]1NC(=O)[C@H](Cc2ccccc2)NC(=O)[C@H](Cc2ccc(O)cc2)NC(=O)CCSSC[C@@H](C(=O)N2CCC[C@H]2C(=O)N[C@@H](CCCN=C(N)N)C(=O)NCC(N)=O)NC(=O)[C@H](CC(N)=O)NC1=O | 10 | x | x | x
CCc1ccc(-n2nnc(-c3nsc(NC(=O)c4ccccc4Cl)n3)c2C)cc1 | 105* | i | i | -2%
Cc1ccc(C(=O)Nc2nnc(SCc3cc(=O)c4c(C)ccc(C)c4[nH]3)s2)cc1 | 71* | i | i | 0%
CN1[C@@H]2CC[C@H]1CC(NC(=O)n1c(=O)[nH]c3ccccc31)C2 (stereo not given in full) | -7 | x | x | x
COc1ccc(-n2nc3c(N4CCCC(C(=O)NCc5ccc(C)cc5)C4)nnc(C)c3c2C)cc1 (stereo not given) | 111* | i | i | -1%
Cc1ccccc1CN1C(=O)C(O)(c2c[nH]c3ccccc23)c2cc(Cl)ccc21 (stereo not given) | u | i | i | 6%
CC(NC(=O)c1cc2sccc2n1Cc1ccc(F)cc1)c1ccccc1 (stereo not given) | 100* | i | i | 6%
CCCCCC[C@@H](CCC)C(=O)O | -5 | x | x | x
O=c1c2cc3c(cc2nc2sc(Nc4ccccc4)nn12)OCO3 | -4 | i | i | -6%
CC(C)(C)c1ccc(C(=O)NCC(c2cccs2)S(=O)(=O)c2cccs2)cc1 (stereo not given) | -8 | i | i | 0%
O=C(c1cc(O)c(O)c(O)c1)c1ccc(O)c(O)c1O | -28 | x | x | x
O=C(O)c1ccccc1NCCc1ccccc1 | -34 | x | x | x
Cc1ccc(C)c(NC(=O)CSc2nnc(CNC(=O)c3ccccc3)n2-c2ccccc2)c1 | 8 | i | i | 8%
COc1cc(Nc2nc(SCC(=O)c3ccc(Cl)c(Cl)c3)nc3ccccc23)cc(OC)c1 | -25 | i | i | -5%
CCN(C(=O)CSc1ncc(S(=O)(=O)c2ccc(C)c(Cl)c2)c(=O)[nH]1)c1cccc(C)c1 | 75* | i | i | -4%
Cc1ccc(C(C)(C)C)c(OCC(=O)NCCc2nc3ccccc3[nH]2)c1 | 61* | i | i | 2%
CC1=C(C(=O)OC2CCCC2)C(c2ccccc2C(F)(F)F)CC(=O)N1 (stereo not given) | 96* | i | i | 0%
CC1=C(c2ccc(C(C)C)cc2)S(=O)(=O)N=C1N1CCC(C(=O)Nc2ccc(C)cc2)CC1 | u | i | i | 0%
CSc1cccc(NC(=O)c2cccc(N3CCCS3(=O)=O)c2)c1 | 10 | i | i | -3%
COc1ccc(NC(=O)CN2C(=O)C(C)(C)c3ccccc32)cc1Cl | 103* | i | i | 2%
Cc1cccc(C)c1Nc1nc2ccccc2nc1NS(=O)(=O)c1ccccc1 | 47 | i | i | 0%
COc1cccc(NC(=O)/C(C#N)=C/c2ccc(-c3ccc(C)cc3)o2)c1 | -25 | i | 40µM* | 2%
CCN(CC)c1ccc(NC(=O)c2cccn2-c2nnc(N3CCCCC3)s2)c(C)c1 | 76* | i | i | 1%
Cc1cc(OCCn2c(C3CC(=O)N(Cc4ccc(F)cc4)C3)nc3ccccc32)ccc1Cl (stereo not given) | -11 | i | i | -2%
CC1=C(c2ccc(C)c(C)c2)S(=O)(=O)N=C1N1CCC(C(=O)Nc2ccc(Cl)cc2)CC1 | 16 | i | i | -1%
SMILES | GPR32 ag | B2AR arrestin ag | TSG101-PTAP inh | GALK inhibitor
CCOc1ccc(C(=O)N2CCN(Cc3cc(=O)n4nc(-c5cccc(OC)c5)sc4n3)CC2)cc1 | 74* | i | i | -4%
Cc1ccc(NC(=O)c2sc3nc(-c4ccc(F)cc4)ccc3c2N)cc1F | 86* | i | i | 0%
CCOc1ccc(CCNC(=O)c2ccc3[nH]c(C)c(C)c3c2)cc1 | 72* | i | i | 1%
Cc1c(NS(C)(=O)=O)cccc1-c1nc2ccccc2s1 | 20 | i | i | -5%
CC1=C(C(=O)Nc2ccc(Cl)cc2)C(c2ccc(C(F)(F)F)cc2)n2nnnc2N1 (stereo not given) | 65* | i | i | 9%
CN1CCN(c2ccc(-c3nc(-c4ccccc4)no3)cc2[N+](=O)[O-])CC1 | 83* | i | i | 2%
CCOc1ccccc1NC(=O)c1c(NCc2sccc2C)sc2c1CCCCC2 | -14 | i | i | 1%
Cc1cccc(N(C)c2nc3ccc(C)cc3n3cnnc23)c1 | 66* | i | i | 6%
CCCCC[C@H](O)C=C[C@H]1[C@H](O)CC(=O)[C@H]1CC=CCCCC(=O)O | 3 | x | x | x
Cc1ccsc1CN(Cc1ccco1)c1cnc(S(C)(=O)=O)nc1C(=O)Nc1ccc(Cl)cc1 | -14 | i | i | 7%
C=CC(=O)c1ccc(CCCCCC)cc1 | 11 | x | x | x
Cc1ccc(Cl)cc1N1CCN(S(=O)(=O)c2ccc3c(c2)C(C(C)C)C(=O)N3)CC1 (stereo not given) | u | i | i | 0%
Cc1ccc(C(=O)NCC(c2cccs2)S(=O)(=O)c2cccs2)cc1 (stereo not given) | 74* | i | i | -1%
COc1cc(NC(=O)c2cc(-c3cccc(OC)c3)n[nH]2)cc(OC)c1 | 81* | i | i | -2%
Cc1cc2[nH]c(=O)c(=O)[nH]c2cc1S(=O)(=O)N1CCN(c2ccccc2)CC1 | 95* | i | i | 3%
Nc1cc(C(F)(F)F)ccc1S | 31 | x | x | x
CC(C)N(C(=O)Cn1cc(SCC(=O)Nc2ccccc2F)c2ccccc21)C(C)C | -6 | i | i | 4%
CCCCC(CC)CNC(=O)CC(C)OC(=O)CCC(=O)O (stereo not given) | -1 | x | x | x
Cc1ccc(C)c(Nc2nn3c(=O)c4ccc(C(=O)NCCc5ccccc5)cc4nc3s2)c1 | 74* | i | i | 0%
Cc1ccccc1NC(=O)c1cc2sccc2n1Cc1ccc(F)cc1 | -8 | i | i | -11%
COc1ccc2c(CNCCc3ccc(SC)cc3)c(C(=O)O)n(Cc3ccc(F)cc3)c2c1 | 115* | i | i | 4%
CCOc1ccccc1CC1C(=O)Nc2ccc(Br)cc21 (stereo not given) | 73* | i | i | -7%
COc1ccc(-c2cc(C(F)(F)F)nc(NCc3ccccc3)n2)cc1 | -19 | i | i | u
CCc1ccc(CNC(=O)COc2cc(=O)n(CC)c3ccccc23)cc1 | 117* | i | i | 0%
COc1cc(S(=O)(=O)NCCc2c(C)[nH]c3ccccc23)c(C)cc1C | 78* | i | i | 5%
CCN(CC)c1ccc(NS(=O)(=O)c2ccc(-c3coc(C)n3)cc2)c(C)c1 | 68* | i | i | 0%
CC1=C(c2ccc(C(C)C)cc2)S(=O)(=O)N=C1N1CCC(C(=O)NCCc2ccco2)CC1 | 64* | i | i | 0%
